Measurements from PubChem BioAssay.
Active and inactive are the calls of the source. Unless noted, the rule behind the calls is not given here.

Assays:
[1] = anti-His antibody binders, primary screen, artefact control for SMM control protein annotation, biochemical, small-molecule microarray, 635 nm fluorescence (AID 1128); settings: anti-His Alexa647 antibody binding, higher = more signal;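 note: score merges feature fluorescence with signal-to-noise for each printed compound spot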
[2] = tested on: Human papillomavirus type 1a E7 protein (residues 1-88); test: HPV1a E7 small-molecule binders, primary screen, biochemical, small-molecule microarray, residues 1-88, 635 nm (AID 1129); settings: small-molecule microarray binding, fluorescence 635 nm; higher = more signal
[3] = molecular target: Focal adhesion kinase 1 (Homo sapiens) (UniProt Q05397); test: small-molecule microarray binders of FAK, primary screen, biochemical, 635/667 nm fluorescence, BSA, DTT (AID 1130); settings: PTK2 binding, 635 nm fluorescence, higher = more signal;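 note: composite of spot emission at 667 nm and signal to noise over triplicate slides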
[4] = tested on: Fibrinogen (Alexa647-labelled); test: fibrinogen binders on compound microarrays, profiling panel, artefact control for SMM control-protein annotation, biochemical, small-molecule microarray, 635/667 nm fluorescence (AID 1131); settings: fibrinogen-A647 binding fluorescence, higher = more signal;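 note: z-score merges 667 nm fluorescence with per-spot signal-to-noise over triplicate slides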
[5] = molecular target: Follistatin (Homo sapiens) (UniProt P19883); test: follistatin binders on small-molecule microarrays, primary screen, biochemical, small-molecule microarray, 635/667 nm fluorescence (AID 1132); settings: FST binding, 635 nm fluorescence, higher = more signal
[6] = molecular target: Fibroblast growth factor 2 (Homo sapiens) (UniProt P09038); test: FGF2 binders on small-molecule microarrays, primary screen, biochemical, small-molecule microarray, 635/667 nm fluorescence (AID 1133); settings: small-molecule microarray binding, FGF2, fluorescence 635/667; higher = more signal
[7] = mitochondrial membrane potential change in A549 cells, profiling panel, cell-based, JC-1 fluorescence, basal, 24 h, 100 nL (AID 1138); settings: higher = more signal;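 note: A549 lung adenocarcinoma cells under basal conditions with no added stimulus; test concentration not given here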
Lefty1 = Lefty1 binders on small-molecule microarrays, primary screen, biochemical, small-molecule microarray, 635/667 nm fluorescence (AID 1139); settings: small-molecule microarray binding, fluorescence 635/667; higher = more signal
[8] = tested on: wheat germ agglutinin (Triticum aestivum), Alexa647-labelled; test: wheat germ agglutinin binders on compound microarrays, profiling panel, artefact control for SMM control-protein annotation, biochemical, small-molecule microarray, 635/667 nm fluorescence (AID 1140); settings: WGA-A647 binding, 635 nm fluorescence, higher = more signal;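 note: score merges 667 nm feature emission with signal to noise over triplicate slides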
[9] = molecular target: Luciferin 4-monooxygenase (Photinus pyralis) (UniProt P08659); test: firefly luciferase enzyme inhibitors, primary screen, biochemical, luminescence, purified enzyme, 2006 set (AID 1141); settings: SteadyGlo luminescence, 30 min, higher = more signal, called active from +8 up or from −8 down;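 note: cell-free assay with purified firefly luciferase at 100 ng per well in PBS; test concentration not given here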
[10] = tested on: Wnt5a (protein binding on small-molecule microarray); test: Wnt5a binders on small-molecule microarray, primary screen, biophysical, 635/667 nm fluorescence (AID 1142); settings: 635 nm fluorescence, higher = more signal;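 note: fluorescence read at 667 nm with signal to noise per printed feature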
[11] = cell viability in Huh7 cells, primary screen, cytotoxicity control for HCV replication inhibitor project, CellTiter-Glo luminescence, basal, 48 h (AID 1143); settings: Huh7 HCV replicon, higher = more signal, called active from +8 up or from −8 down;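 note: Huh7 hepatoma cells carrying a hepatitis C replication reporter with no stimulus; test concentration not given here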
[12] = P. aeruginosa biofilm formation inhibitors, primary screen, PAO1 strain, BacTiter-Glo luminescence, LB-PBS (AID 1144); settings: 12 h, higher = more signal
[13] = CREB reporter modulators without forskolin, primary screen, cell-based, PC12, CRE-LacZ reporter, unstimulated (AID 1145); settings: no forskolin, luminescence, 4.5 h, higher = more signal, called active from +8 up or from −8 down
[14] = CREB reporter modulators under forskolin, primary screen, cell-based, PC12, CRE-LacZ reporter, forskolin-stimulated (AID 1146); settings: luminescence, 4.5 h, higher = more signal, called active from +8 up or from −8 down;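 note: PC12 cells with 6xCRE LacZ reporter stimulated by forskolin 10 µM; beta-galactosidase reporter signal reflecting CREB driven transcription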
[15] = molecular target: Streptavidin (Streptomyces avidinii) (UniProt P22629); test: streptavidin binders on small-molecule microarray, primary screen, artefact control for SMM compound annotation, biophysical, 635/667 nm fluorescence (AID 1147); settings: streptavidin binding, higher = more signal;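 note: signal reflects streptavidin binding to arrayed compounds as a control protein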
[16] = small-molecule binders of probe aInhba, primary screen, biochemical, small-molecule microarray, 635/667 nm fluorescence (AID 1148); settings: higher = more signal;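 note: score merges 667nm spot fluorescence with signal-to-noise for antibody binding to printed compounds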
Torsin-1A (Homo sapiens) [17] = molecular target: Torsin-1A (Homo sapiens) (UniProt O14656); test: torsin A binders from cell lysate, primary screen, small-molecule microarray, wild-type, 635/667 nm (AID 1149); settings: COS7 hTOR1A-WT lysate, 635 nm fluorescence, higher = more signal
Torsin-1A (Homo sapiens) [18] = molecular target: Torsin-1A (Homo sapiens) (UniProt O14656); test: small-molecule binders of mutant TOR1A in lysate, primary screen, cell lysate, small-molecule microarray, COS7 lysate, 635/667 nm fluorescence (AID 1150); settings: COS7 hTOR1A mutant lysate, 635 nm fluorescence, higher = more signal;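 note: score pools 667 nm emission and signal to noise measuring lysate protein binding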
[19] = tested on: Sonic hedgehog protein (Shh); test: small-molecule binders of Shh protein, primary screen, biochemical, small-molecule microarray, 635/667 nm fluorescence (AID 1151); settings: small-molecule microarray binding, 635 nm fluorescence; higher = more signal;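 note: Shh protein binding to compounds spotted on small-molecule microarray slides; score combines spot fluorescence intensity with signal-to-noise across triplicate slides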

Chain of Streptavidin (Streptomyces avidinii) (P22629 whole entry, looked up): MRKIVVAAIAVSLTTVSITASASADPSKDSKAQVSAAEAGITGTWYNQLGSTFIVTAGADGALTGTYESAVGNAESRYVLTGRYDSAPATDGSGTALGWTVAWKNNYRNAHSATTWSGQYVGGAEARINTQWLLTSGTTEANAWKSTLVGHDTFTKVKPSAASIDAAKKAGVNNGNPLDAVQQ
Chain of Torsin-1A (Homo sapiens) (O14656 whole entry, looked up): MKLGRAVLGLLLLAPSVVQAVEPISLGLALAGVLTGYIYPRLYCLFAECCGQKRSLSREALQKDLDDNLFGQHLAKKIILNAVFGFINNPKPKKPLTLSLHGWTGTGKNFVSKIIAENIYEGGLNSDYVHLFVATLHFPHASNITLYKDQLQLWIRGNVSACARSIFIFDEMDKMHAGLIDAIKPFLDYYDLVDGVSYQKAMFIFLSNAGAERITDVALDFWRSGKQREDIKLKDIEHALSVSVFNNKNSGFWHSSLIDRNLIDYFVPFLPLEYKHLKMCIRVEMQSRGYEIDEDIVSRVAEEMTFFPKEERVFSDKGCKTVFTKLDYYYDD
Chain of Fibroblast growth factor 2 (Homo sapiens) (P09038 whole entry, looked up): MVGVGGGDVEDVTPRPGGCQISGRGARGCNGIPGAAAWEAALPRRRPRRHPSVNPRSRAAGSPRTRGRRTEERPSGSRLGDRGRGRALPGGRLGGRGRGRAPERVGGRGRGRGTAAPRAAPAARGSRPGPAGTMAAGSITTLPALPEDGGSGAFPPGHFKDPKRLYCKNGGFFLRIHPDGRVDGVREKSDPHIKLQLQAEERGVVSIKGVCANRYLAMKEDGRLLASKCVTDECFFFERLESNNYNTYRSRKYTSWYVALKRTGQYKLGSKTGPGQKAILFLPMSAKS
Chain of Luciferin 4-monooxygenase (Photinus pyralis) (P08659 whole entry, looked up): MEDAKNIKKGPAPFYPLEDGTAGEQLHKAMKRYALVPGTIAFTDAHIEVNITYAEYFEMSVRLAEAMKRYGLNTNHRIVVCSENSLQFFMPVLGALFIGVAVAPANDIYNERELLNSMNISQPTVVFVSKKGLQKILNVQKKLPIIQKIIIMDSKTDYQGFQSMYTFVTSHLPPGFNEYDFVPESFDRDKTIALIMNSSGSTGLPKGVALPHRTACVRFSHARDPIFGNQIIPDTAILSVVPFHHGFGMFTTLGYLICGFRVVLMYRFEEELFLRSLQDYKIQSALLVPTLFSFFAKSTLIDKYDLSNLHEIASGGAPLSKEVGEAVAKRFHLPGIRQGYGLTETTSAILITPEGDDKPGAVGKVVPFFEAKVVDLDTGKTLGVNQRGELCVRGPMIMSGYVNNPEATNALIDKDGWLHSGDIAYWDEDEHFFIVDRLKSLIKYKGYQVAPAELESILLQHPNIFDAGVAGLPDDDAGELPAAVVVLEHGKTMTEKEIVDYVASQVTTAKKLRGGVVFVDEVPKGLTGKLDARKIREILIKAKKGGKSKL
Chain of Focal adhesion kinase 1 (Homo sapiens) (Q05397 whole entry, looked up): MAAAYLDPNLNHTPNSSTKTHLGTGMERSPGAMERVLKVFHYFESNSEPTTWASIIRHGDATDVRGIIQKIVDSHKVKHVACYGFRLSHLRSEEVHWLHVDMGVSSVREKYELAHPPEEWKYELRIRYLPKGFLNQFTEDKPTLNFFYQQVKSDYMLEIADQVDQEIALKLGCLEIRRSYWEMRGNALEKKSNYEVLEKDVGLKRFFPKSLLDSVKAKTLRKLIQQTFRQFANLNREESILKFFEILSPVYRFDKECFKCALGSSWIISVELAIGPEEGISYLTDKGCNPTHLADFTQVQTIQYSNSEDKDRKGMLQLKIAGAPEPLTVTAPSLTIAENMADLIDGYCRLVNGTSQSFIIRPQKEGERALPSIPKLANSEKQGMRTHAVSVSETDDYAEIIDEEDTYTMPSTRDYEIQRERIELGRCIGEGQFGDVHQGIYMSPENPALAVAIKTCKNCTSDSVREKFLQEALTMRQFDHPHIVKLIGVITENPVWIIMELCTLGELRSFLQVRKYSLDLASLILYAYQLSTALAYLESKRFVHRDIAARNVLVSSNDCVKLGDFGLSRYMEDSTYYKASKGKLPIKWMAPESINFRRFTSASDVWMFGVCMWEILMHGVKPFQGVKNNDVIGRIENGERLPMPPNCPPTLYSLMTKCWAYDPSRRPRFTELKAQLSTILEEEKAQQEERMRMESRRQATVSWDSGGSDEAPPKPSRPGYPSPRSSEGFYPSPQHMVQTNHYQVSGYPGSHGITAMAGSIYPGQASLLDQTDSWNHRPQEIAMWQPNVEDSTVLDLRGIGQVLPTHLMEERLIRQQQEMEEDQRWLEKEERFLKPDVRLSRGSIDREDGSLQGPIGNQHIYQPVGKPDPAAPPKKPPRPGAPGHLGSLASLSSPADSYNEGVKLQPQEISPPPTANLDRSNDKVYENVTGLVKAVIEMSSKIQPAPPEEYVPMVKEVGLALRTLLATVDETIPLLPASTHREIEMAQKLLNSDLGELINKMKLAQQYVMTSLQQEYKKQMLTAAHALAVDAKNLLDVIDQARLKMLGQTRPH
Chain of Follistatin (Homo sapiens) (P19883 whole entry, looked up): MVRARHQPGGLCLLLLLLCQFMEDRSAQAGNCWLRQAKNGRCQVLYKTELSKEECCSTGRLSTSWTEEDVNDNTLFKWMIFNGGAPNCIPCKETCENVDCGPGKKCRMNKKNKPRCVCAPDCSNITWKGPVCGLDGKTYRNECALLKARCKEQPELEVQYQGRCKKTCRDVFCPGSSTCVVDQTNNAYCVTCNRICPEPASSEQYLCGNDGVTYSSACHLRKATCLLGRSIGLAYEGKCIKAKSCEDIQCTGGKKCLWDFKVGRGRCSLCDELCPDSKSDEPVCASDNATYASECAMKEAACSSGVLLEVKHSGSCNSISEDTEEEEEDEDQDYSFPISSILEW

Row | Structure (SMILES) | composite z-score [1] | composite z-score [2] | composite z-score [3] | composite z-score [4] | composite z-score [5] | composite z-score [6] | z-score [7] | composite z-score (Lefty1) | composite z-score [8] | z-score [9] | composite z-score [10] | z-score [11] | z-score [12] | z-score [13] | z-score [14] | composite z-score [15] | composite z-score [16] | composite z-score (Torsin-1A (Homo sapiens) [17]) | composite z-score (Torsin-1A (Homo sapiens) [18]) | composite z-score [19]
1 | C=C(CCCC)/C(=C/C[C@@H](OC(C)=O)c1ccc(CO)o1)c1cnc2ccccc2c1 | 1.12 | 1.21 | 0.119 | 0.948 | 1.31 | 1.54 | -0.587 | 1.51 | 1.27 | -3.09 (inactive) | 0.401 | -0.257 (inactive) | -0.134 (inactive) | 2.76 (inactive) | 0.128 (inactive) | 0.843 | 0.0536 | 1.18 | 1.13 | 1.39
2 | CCOC(=O)C[C@H]1[C@H](OC(=O)c2cc3ccccc3oc2=O)[C@@H](NC(=O)CC(C)C)c2cc(OCCCO)ccc2N1C(=O)Cc1ccc(OC)cc1 | 0.0111 | 0.43 | -0.0515 | 0.942 | 0.642 | 0.443 | 0.613 | 0.849 | 0.158 | 0.411 (inactive) | 0.221 | -0.387 (inactive) | 1.19 (inactive) | 1.02 (inactive) | -0.505 (inactive) | 0.0665 | -0.128 | -0.0652 | 0.304 | 0.97
3 | COCCOC(=O)N1C(=O)[C@@]2(c3cc(C#CCCO)ccc31)[C@H](c1ccccc1OCCO)N1[C@H](c3ccccc3)[C@H](c3ccccc3)OC(=O)[C@H]1[C@@H]2C(N)=O | 1.75 | 1.24 | 0.621 | 0.996 | 1.02 | 0.963 | -0.0726 | 0.78 | 0.246 | 0.85 (inactive) | 0.536 | -4.33 (inactive) | -0.441 (inactive) | 0.0653 (inactive) | 18.6 (active) | 0.508 | -0.226 | -0.0615 | 0.172 | 1.97
4 | CN(C)C(=O)[C@@]1(Cc2ccccc2CN=[N+]=[N-])COC(c2ccc(OCCCO)cc2)=N1 | 1.81 | 1.15 | 0.652 | 0.949 | -0.0539 | -0.572 | 1.43 | -0.42 | 0.603 | 1.15 (inactive) | 0.0037 | -3.16 (inactive) | -0.632 (inactive) | -1.34 (inactive) | -1.65 (inactive) | -0.0988 | -0.0288 | -0.184 | 0.715 | -1.22
5 | CN(C)CCCCNC(=O)[C@H]1C[C@H]2C(=O)NCC(=O)N2[C@H]1c1ccc(O)cc1 | 0.489 | -0.791 | -0.424 | -0.473 | 0.481 | 0.304 | -0.124 | 0.057 | 1.08 | 0.836 (inactive) | -0.311 | 0.153 (inactive) | 0.0384 (inactive) | -0.943 (inactive) | -0.489 (inactive) | -0.761 | -0.344 | -0.0276 | 1.07 | 1.57
6 | [N-]=[N+]=Nc1ccccc1[C@@H]1OC(c2ccc(OCCCO)cc2)=N[C@]1(CCS(=O)(=O)c1ccccc1)C(=O)NCC(O)CO (stereo not given in full) | 0.592 | 0.794 | 0.131 | 0.911 | 0.518 | -0.0365 | -0.298 | -0.285 | 1.02 | -9.87 (active) | -0.0534 | -1.33 (inactive) | -0.27 (inactive) | 0.0827 (inactive) | 0.0767 (inactive) | 1.54 | 0.0051 | 1.37 | 1.61 | -0.475
7 | CC=CC(O)C1C=CC2C(=O)NC(=O)C2N1Nc1ccc(Cl)cc1Cl (stereo not given) | 1.78 | -0.352 | -0.288 | -0.419 | 1.04 | -0.0658 | 0.099 | 0.15 | 0.898 | -0.158 (inactive) | -0.242 | 0.323 (inactive) | 0.101 (inactive) | -0.133 (inactive) | 0.467 (inactive) | 0.0171 | -0.176 | 0.34 | 0.0964 | 0.443
8 | CC(C)(C)OC(=O)CC[C@]1(C(=O)NCC(O)CO)N=C(c2ccc(OCCCO)cc2)O[C@H]1c1ccccc1N=[N+]=[N-] (stereo not given in full) | 2.42 | 1.01 | 0.696 | 0.953 | 1.38 | 0.581 | 0.739 | -0.41 | 1.3 | -8.87 (active) | 0.112 | -1.01 (inactive) | -0.00253 (inactive) | -0.0808 (inactive) | -1.48 (inactive) | 1.38 | 0.32 | 0.172 | 0.565 | 0.0555
9 | COC(=O)[C@@]1(Cc2ccc(F)cc2)[C@H]2c3cc(C(=O)N4CCCC4)n(CCc4ccccn4)c3C[C@H]2CN1C(=O)c1ccccc1 | 0.272 | 0.786 | 0.754 | 0.97 | -0.227 | -0.418 | 0.622 | -1.03 | 1.01 | 0.458 (inactive) | -0.0942 | -0.619 (inactive) | -0.237 (inactive) | 2.87 (inactive) | 0.245 (inactive) | 0.478 | 0.0889 | -0.226 | 0.783 | 0.208
10 | CC(=O)c1ccc(C(O)C2C=CC3C(=O)N(c4ccccc4)C(=O)C3N2Nc2ccc(C(C)C)cc2)cc1 (stereo not given) | 0.779 | 1.23 | 0.329 | 0.939 | 1.13 | 1.1 | 0.678 | -0.212 | 1.17 | -1.41 (inactive) | 0.0129 | -1.16 (inactive) | -0.853 (inactive) | 1.4 (inactive) | -0.17 (inactive) | 1.43 | 0.361 | -0.127 | 0.135 | 0.295
